Data on four compounds can be found in PubChem BioAssay (NCATS).

The test system of test [1] is Zika virus NS2B-NS3 protease (linked construct). Briefly: Primary screen NINDS Rhodamine qHTS for Zika virus inhibitors (AID 1347160). Also: nearly all actives have a fitted effect of over 55% in size. Also: potency is read from the fitted curve at half-maximal effect. Summed up:
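Percent inhibition, normalized to uninhibited and enzyme-free controls, is fitted to a 4-parameter Hill equation. Fluorescence change comes from a 15-min cleavage of 1.5 microM bis-peptide Rhodamine110 substrate by 25 nM linked NS2B-NS3 at room temperature.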

Test [2] can be described thus: HPAF-II Cancer Cell Toxicity qHTS against the NCATS CANVASS Library (AID 1347346). Also: nearly all actives have a fitted effect of over 55% in size. Also: potency is read from the fitted curve at half-maximal effect. The method, boiled down:
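HPAF-II cells at 1000 cells/well were treated with an 11-point concentration series for 72 hours at 37 degrees C. Viability read by CellTiter-Glo luminescence.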
On the technique in general: Quantitative high-throughput screening tests each substance at several concentrations.

The nature of test [3]: OV-SAHO Cancer Cell Toxicity qHTS against the NCATS CANVASS Library (AID 1347348). Also: nearly all actives have a fitted effect of over 55% in size. Also: potency is read from the fitted curve at half-maximal effect. Summed up: (§1)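 Per well, 1000 cells; exposure 72 h with compound at 11 final concentrations; readout CellTiter-Glo luminescence.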
A short description of test [4]: U-118MG Cancer Cell Toxicity qHTS against the NCATS CANVASS Library (AID 1347351). Also: potency is read from the fitted curve at half-maximal effect. The method, boiled down:
as §1

A short description of test [5]: COV-362 Cancer Cell Toxicity qHTS against the NCATS CANVASS Library (AID 1347352). Also: potency is read from the fitted curve at half-maximal effect. The method, boiled down: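 Cells at 1000/well were given compound 4 h after plating in an 11-point series. Viability was read by CellTiter-Glo luminescence after 72 h at 37 degrees C.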
Test [6] in a line: HEK293 18hr Apoptosis Induction qHTS against the NCATS CANVASS Library (AID 1347357). Also: potency is read from the fitted curve at half-maximal effect. The method, boiled down: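 HEK293 cells (500 per well, DMEM with 10% FBS) were treated with natural products, incubated 18 hours at 37 degrees C, then caspase-3/7 activity was read by Caspase-Glo luminescence after 15 min at room temperature.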
Test [7] in a line: HPAF-II 12hr Apoptosis Induction qHTS against the NCATS CANVASS Library (AID 1347358). Summed up: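 HPAF-II cells, 500/well in DMEM + 10% FBS, exposed 12 hours at 37 degrees C to compound (11-point). Caspase-Glo 3/7 added for 15 min at room temperature; luminescence reflects caspase-3/7 activity.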
Test [8] can be described thus: HEK293 24hr Apoptosis Induction qHTS against the NCATS CANVASS Library (AID 1347359). Also: potency is read from the fitted curve at half-maximal effect. The method, boiled down:
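HEK293 cells (500/well, DMEM + 10% FBS) were exposed to compounds in an 11-point series for 24 hours at 37 degrees C, then caspase-3/7 activity was read by Caspase-Glo DEVD luciferase luminescence after 15 min.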

A short description of test [9]: HPAF-II 18hr Apoptosis Induction qHTS against the NCATS CANVASS Library (AID 1347360). Summed up:
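HPAF-II cells (500/well, DMEM + 10% FBS) were exposed to compounds for 18 hours at 37 degrees C. Caspase-3/7 activity was then read by Caspase-Glo 3/7 luminescence after 15 min at room temperature.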

The nature of test [10]: HEK293 12hr Apoptosis Induction qHTS against the NCATS CANVASS Library (AID 1347361). Also: potency is read from the fitted curve at half-maximal effect. Summed up:
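Read-out: Caspase-Glo 3/7 luminescence (DEVD substrate), 15 min RT. Preceded by 12 h compound exposure of HEK293, 500 cells/well, 11-pt qHTS titration; doxorubicin titration as control.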

For test [11], the target named is Luciferin 4-monooxygenase (Photinus pyralis) (UniProt P08659). Briefly: Firefly luciferase counterscreen qHTS: Assay Interference Panel against the NCATS CANVASS Library (AID 1347363). Also: series mostly up to about 57 µM. The method, boiled down:
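Purified P. pyralis luciferase was added to compounds (11-point series) preincubated 15 min at room temperature with substrate containing 0.013 mM D-luciferin and 0.013 mM ATP; luminescence was read after 5 min.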

Test [12] is described as follows: MCF7 Cancer Cell Toxicity qHTS against the NCATS CANVASS Library (AID 1347369). Also: potency is read from the fitted curve at half-maximal effect. Summed up: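 MCF7, 500 cells/well; cpds 11-pt qHTS; 72 hr, 37C/5% CO2; CellTiterGlo ATP luminescence.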
Test [13] in a line: qHTS for ATAD5 Antagonist screened against the NCATS CANVASS Library (AID 1347370). Also: nearly all actives have a fitted effect of over 65% in size. Also: potency is read from the fitted curve at half-maximal effect. Summed up:
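HEK293T cells with stably integrated ATAD5-luciferase reporter, 2000/well, 5 h attachment; compounds plus 10 µM 5-fluorouridine, 16 h at 37 °C. Luciferase luminescence read, with CellTiter-Fluor viability read first.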

The nature of test [14]: J3T Cancer Cell Toxicity qHTS against the NCATS CANVASS Library (AID 1347371). Also: potency is read from the fitted curve at half-maximal effect. Summed up:
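J3T dog glioma cells, 500 per well, treated 72 h at 37C with compounds (11-point qHTS); viability from ATP content by CellTiterGlo luminescence; bortezomib titration as control.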

Test [15] concerns the target Nuclear receptor subfamily 1 group I member 3 (Homo sapiens) (UniProt Q14994). Briefly: qHTS for Constitutive Androstane Receptor (CAR) Antagonist screened against the NCATS CANVASS Library (AID 1347372). Also: potency is read from the fitted curve at half-maximal effect. The method, boiled down:
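HepG2 cells stably carrying hCAR and a CYP2B6-2.2kb luciferase reporter were exposed to compounds plus 50 nM CITCO for 24hr at 37C. CAR activity was read by ONE-Glo luminescence, with viability measured first by CellTiter-Fluor.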

Test [16] is described as follows: 10-beta competent E. coli microbial cell viability qHTS against the NCATS CANVASS Library (AID 1347376). Also: series mostly up to about 46 µM. Summed up: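 10-beta competent E. coli (0.2 OD) were exposed overnight at 37C to compounds in an 11-point series. Viability was read as ATP-dependent BacTiter-Glo luminescence after 20 min at room temperature.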
The nature of test [17]: qHTS for Inflammasome Signaling Inhibitors: IL-1-beta AlphaLISA screen against the NCATS CANVASS Library (AID 1347379).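 Also: human THP-1 cells primed with LPS then triggered with ATP.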 Summed up:
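THP-1 cells pretreated 1 hr with compound (up to 57.5 uM final), then stimulated with LPS (250 ng/mL final) and ATP (1.25 mM final). Secreted IL-1B measured by AlphaLISA after 16 hr; glyburide as positive control.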

Test [18] in a line: Inflammasome Signaling qHTS Counterscreen: IL-1-beta AlphaLISA counterscreen against the NCATS CANVASS Library (AID 1347381).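 Also: cell-free check with purified IL-1β in medium and no THP-1 cells; series mostly up to about 57 µM.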 The method, boiled down:
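Cell-free interference check: compounds added to medium spiked with 4 pg purified IL-1β. Anti-IL-1β acceptor beads (6 ug/mL) with 0.6 nM biotinylated antibody added for 1 h at RT, then streptavidin donor beads (24 ug/mL) for 30 min in the dark. AlphaLISA read at 680/615 nm.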

A short description of test [19]: Cytotoxicity qHTS for assessment of Hepg2 cells membrane integrity screened against the NCATS CANVASS Library (AID 1347387). The method, boiled down: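 HepG2 cells (2000/well) attached overnight, then exposed 5 hr at 37C to compounds in an 11-point series (0.59 nM - 46 uM final). LDH release from damaged membranes read fluorometrically (CytoTox-ONE; 560/590 nm) after 10 min at room temperature.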

A short description of test [20]: Vero-766 cells viability qHTS against the NCATS CANVASS Library: Counterscreen for Zika virus inhibition assay (AID 1347394). Also: nearly all actives have a fitted effect of over 60% in size. Also: potency is read from the fitted curve at half-maximal effect. Summed up:
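Uninfected Vero 766 (African green monkey) cells, 1000/well, attached overnight, then exposed 72 h at 37C to compounds (11-point qHTS). Viability read by CellTiter-Glo luminescence; media-only wells served as 100% inhibition.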

Records with an inconclusive call do not appear. Activity calls are given as the source filed them. Calls follow the shape of the dose curve; as a rule, active = well fitted curve in the direction sought with a large enough effect; inconclusive = small, poorly fitted or top-dose-only effect, or another doubt; inactive = no such curve, though single readings can be large; an effect the other way counts as inactive or inconclusive.

Luciferin 4-monooxygenase (Photinus pyralis), sequence (P08659 whole entry, looked up): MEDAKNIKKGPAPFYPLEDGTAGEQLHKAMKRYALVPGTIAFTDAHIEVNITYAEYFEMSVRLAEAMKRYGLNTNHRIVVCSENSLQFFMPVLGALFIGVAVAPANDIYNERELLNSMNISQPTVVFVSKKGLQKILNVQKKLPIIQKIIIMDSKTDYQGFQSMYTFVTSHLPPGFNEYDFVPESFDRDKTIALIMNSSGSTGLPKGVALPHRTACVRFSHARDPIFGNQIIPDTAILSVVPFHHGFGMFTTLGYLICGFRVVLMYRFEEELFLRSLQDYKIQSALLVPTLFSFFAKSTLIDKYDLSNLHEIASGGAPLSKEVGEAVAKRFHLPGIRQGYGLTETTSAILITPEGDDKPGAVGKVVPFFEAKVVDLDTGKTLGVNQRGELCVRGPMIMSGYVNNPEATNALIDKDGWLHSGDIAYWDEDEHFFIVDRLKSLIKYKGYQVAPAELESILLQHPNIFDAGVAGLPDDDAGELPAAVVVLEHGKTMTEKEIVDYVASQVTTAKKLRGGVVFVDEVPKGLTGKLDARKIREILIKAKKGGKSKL
Nuclear receptor subfamily 1 group I member 3 (Homo sapiens), sequence (Q14994 whole entry, looked up): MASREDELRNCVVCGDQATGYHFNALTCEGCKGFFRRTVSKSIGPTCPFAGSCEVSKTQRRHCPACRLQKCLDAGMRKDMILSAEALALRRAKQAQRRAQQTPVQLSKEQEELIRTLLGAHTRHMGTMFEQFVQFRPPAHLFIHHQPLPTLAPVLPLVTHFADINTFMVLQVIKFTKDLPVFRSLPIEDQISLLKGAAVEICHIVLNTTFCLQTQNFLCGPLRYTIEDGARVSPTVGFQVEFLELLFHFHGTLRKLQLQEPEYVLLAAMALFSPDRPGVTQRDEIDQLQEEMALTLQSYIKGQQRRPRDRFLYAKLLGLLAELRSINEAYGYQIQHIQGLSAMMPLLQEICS

As to `CC1C(=O)C23CCC1C[C@]21O[C@@H]2C(C)(C)C=CC(=O)[C@@]23COC1=O` (some centres not stated), the Potency in [1] is 31.1 µM (active). For the same compound, the Potency entry in [2], in [3], in test [4], in test [5], in test [6] and in [7] was “inactive” each time. Besides, the Potency result in [8], in test [9], in [10], in test [11], in test [12] and in test [13] was “inactive” each time. The Potency entry in [14], in test [15], in [17] and in test [20] was “inactive” each time. Further, the outcome in test [16], in [18] and in test [19] was inactive.
As for `C=C(C)[C@@H]1CC[C@]2(C)CC[C@]3(C)[C@H](CC[C@@H]4[C@@]5(C)CC[C@H](O)C(C)(C)[C@@H]5CC[C@]43C)[C@@H]12`, the Potency result in test [1], in test [2], in [3], in test [4], in test [5] and in [6] was “inactive” throughout. In addition, the Potency result in [7], in [8], in test [9], in test [10], in [11] and in test [12] was “inactive” throughout. Also, the Potency entry in test [13], in test [14], in test [15], in test [17] and in [20] was “inactive” in each case. Further, the compound was classed as inactive in [16], in [18] and in test [19].
`CCCCCCCCCCCCCCC[C@H](O)C[C@@H](O)C[C@@H](O)C[C@@H](O)C[C@@H](O)C[C@H]1CC=CC(=O)O1`: the Potency in [1] was 44 µM (active); in [2], 4.21 µM (active); in test [3] it was 1.49 µM (active); in test [4], 2.11 µM (active); in test [5], 3.34 µM (active); in test [6], 16.6 µM (active). Further, the Potency in [8] was 26.4 µM (active); in test [10] it was 9.35 µM (active); in [12], 7.39 µM (active); in test [13], 26.3 µM (active); in [14] it was 3.72 µM (active); in test [15], 8.31 µM (active). Further, the Potency in test [17] was 3.06 µM (active); in test [20] it was 5.24 µM (active). Moreover, the Potency result in test [11] was “inactive”. Also, the compound was classed as inactive in [16] and in test [18].
For `O=C(O)[C@@]12CO[C@@]3(O)C4CCN(CC[C@H]31)[C@H]4c1c2[nH]c2ccccc12`, the Potency result in test [1], in test [2], in test [3], in test [4], in [5] and in test [6] was “inactive” each time. Besides, the Potency entry in test [7], in test [8], in test [9], in [10], in [11] and in test [12] was “inactive” each time. Moreover, the Potency entry in test [13], in [14], in test [15], in test [17] and in test [20] was “inactive” in each case. The call in [16], in test [18] and in [19] was inactive.
